Source: PubChem BioAssay (NCI)
Compounds without any hit were thinned out: in the full panel of roughly 83,000, 20% have a hit.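 Interpretation: 100, growth as untreated; towards 0, rising growth inhibition; 0, no net growth; 0 to -100, cell death. Compounds scoring below 10 were considered active.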 The source made the active and inactive calls.

These molecules were tested on HCT-15 colon (assay: NCI-60 one-dose screen, 48 h (100 = growth as untreated, 0 = no growth, -100 = all killed)). Settings: 10 µM unless noted.

Structure (SMILES) | growth
COC(=O)c1c2c(c(C)[n+]([O-])c1C)C(=O)C(NCc1ccc(OC)cc1)=CC2=O | 9.67% (active)
O=C1/C(=C\c2cccc3nccnc23)SC(=S)N1CCc1ccc(O)cc1 | 101% (inactive)
Cc1cn(-c2cc(NC(=O)c3cncc(C#Cc4c(N)ncc5ccc(F)cc45)c3)cc(C(F)(F)F)c2)cn1 | 49.9% (inactive)
CCCCNC(=O)Oc1ccc(/C(=C(/C)Cc2ccc(OC)cc2)c2ccc(OCCN3CCCCCC3)cc2)cc1 | 27.8% (inactive)
COc1ccc(-c2n[nH]c(=O)c3nc(NC(=S)Nc4ccc(Oc5ccccc5)cc4)sc23)cc1 | 103% (inactive)
O=C(/C=C/C12c3ccccc3C(c3ccccc31)C1C(=O)NC(=O)C12)c1ccc(Br)cc1 (stereo not drawn) | 36.1% (inactive)
C=CN(C(=O)N1CCN(c2cc3c(cc2F)c(=O)c(C(=O)O)cn3C2CC2)CC1)c1nc(-c2ccc(OC)cc2)cs1 | 13.6% (inactive)
Cc1cc(Nc2ccc(C(=O)N3CCCC3)cc2)nc(NCCCNc2ccnc3cc(Cl)ccc23)n1 | 102% (inactive)
